Results from PubChem BioAssay AID1220 (Sanford-Burnham Center for Chemical Genomics, 2008).
Among all 190,000 compounds or so, about 1,300 (0.68%) were called active. No stated cut-off is given here; in the data, active means inhibition above about 50%; inactive means the rest. This excerpt belongs to a sample that is enriched for actives.

molecular target: Mannose-6-phosphate isomerase (Homo sapiens) (UniProt P34949); assay: MPI inhibition at elevated mannose 6-phosphate – biochemical, fluorescence intensity, high mannose 6-phosphate, primary screen (AID 1220); settings: recombinant PMI enzyme, coupled fluorescence intensity; at 20 µM; stronger effect = higher value
Sequence (P34949 whole entry, looked up): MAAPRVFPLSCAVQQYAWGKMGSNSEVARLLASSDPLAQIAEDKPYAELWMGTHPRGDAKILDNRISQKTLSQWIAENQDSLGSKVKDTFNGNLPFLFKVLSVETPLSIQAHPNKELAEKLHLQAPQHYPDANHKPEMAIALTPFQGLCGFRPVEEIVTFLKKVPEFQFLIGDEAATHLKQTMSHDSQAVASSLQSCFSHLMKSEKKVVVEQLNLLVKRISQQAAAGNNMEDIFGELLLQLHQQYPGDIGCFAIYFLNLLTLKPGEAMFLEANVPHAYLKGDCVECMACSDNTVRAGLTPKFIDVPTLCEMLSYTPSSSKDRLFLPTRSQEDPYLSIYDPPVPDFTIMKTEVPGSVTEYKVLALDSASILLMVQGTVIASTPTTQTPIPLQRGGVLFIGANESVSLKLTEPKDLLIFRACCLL

inhibition, inactive:
COCCCNC(=O)c1cc2cc(Br)ccc2oc1=O -0.9%
Cc1nnc(NC(=O)C(C)Oc2ccc3c(C)cc(=O)oc3c2)s1 (configuration not stated) -8.9%
CC(=O)N1C(=O)/C(=C2\SC(=S)N(NS(=O)(=O)c3ccc(C)cc3)C2=O)c2ccccc21 38.2%
COC(=O)/C=c1/s/c(=C(\C#N)C(=O)NCc2ccco2)n(-c2ccccc2)c1=O -5.5%
N#Cc1ccc(C(=O)Nc2cc(S(=O)(=O)N3CCCC3)ccc2OCC(F)(F)F)cc1 -0.6%
Nc1c(S(=O)(=O)c2ccccc2)c2nc3ccccc3nc2n1C1CC1 0.4%
CCn1c(SCC(=O)NCc2ccccc2)nc2c(c1=O)SC(C)C2 (configuration not stated) 2.5%
Cc1ccccc1-c1nsc(SCC(=O)Nc2ccc3c(c2)OCO3)n1 14.2%
O=c1c(-c2ccccc2)nc(-c2ccccc2)cn1O 3.4%
CC(C)C(OC(=O)c1cccs1)C(=O)NCc1ccco1 (configuration not stated) 1.8%
COCCCNC(=S)Nc1ccccc1C 15.8%
O=C(COC(=O)c1cc(=O)c2ccccc2o1)NC1CCCC1 30.5%
C/C(CC(=O)Nc1ccccn1)=N\NC(=O)C(=O)Nc1ccccc1C 13%
COc1cc(/C=C(\C#N)c2nc3ccccc3[nH]2)cc(Br)c1OCc1ccccc1 -16.7%
c1ccc(COc2ccc(OCCN3CCCC3)cc2)cc1 16.3%
Clc1ccc(C2NCCc3sccc32)cc1 (configuration not stated) 10.9%
Cc1ccc(N(Cc2ccc([N+](=O)[O-])cc2)C(=O)c2ccco2)cc1C 4.7%
COc1ccc(-c2nnc(SC)o2)c(OC)c1 2%
CCCN(CCC)C(=O)CC(c1ccccc1)c1cc(Br)ccc1O (configuration not stated) 17.3%
O=C(N/C(=C/c1cccs1)c1nc2ccccc2[nH]1)c1ccccc1 -4.7%
Cc1cc(O)cc(O)c1C(=O)Cc1ccccc1 -2.6%
Nn1cnnc1N/N=C/c1cc([N+](=O)[O-])c(Cl)cc1Cl -35.2%
CC(OC(=O)c1cccnc1)C(=O)Nc1ccc2c(c1)OCO2 (configuration not stated) 2.7%
CCOC(=O)c1c(-c2ccc(C)o2)csc1NC(=O)COC(=O)c1cccs1 16.6%
O=S(=O)(Nc1nc2ccccc2nc1Cl)c1ccccc1 -6.6%
COc1ccc(N2CCN(c3ccc(C(N)=O)cc3[N+](=O)[O-])CC2)cc1 16.5%
COCC(=O)Nc1nnc(CCc2ccccc2)s1 9.8%
CCCC(=O)c1ccc(N2CCN(S(=O)(=O)c3ccccc3)CC2)c(F)c1 9.7%
O=[N+]([O-])c1ccc2oc(C3CCCCC3)nc2c1 2.8%
COc1cc2c(C(=O)N3CCN(C)CC3)c(C)oc2cc1Br 11.7%
Cc1ccc(NC(=O)c2cc(C)n(-c3ccccc3)c2C)cc1 9.3%
CCC(O)(C#CCN1CCCCC1)CC -6.1%
CC(=O)N1CCC(N(CCCOC(C)C)C(=O)Nc2ccc(C)c(C)c2)CC1 0.4%
COc1ccccc1OCc1ccc(C(=O)NCc2cccnc2)o1 6.8%
CCOc1ccc(C(C)NC(=O)CCC(=O)O)cc1 (configuration not stated) 1.9%
CC1(C)NC(=O)N(CC(O)COc2ccc(-c3ccccc3)cc2)C1=O (configuration not stated) -0.4%
Cc1cc(NC(=O)c2ccccc2F)n(-c2nc3ccccc3[nH]2)n1 -1.3%
CCN(Cc1ccccc1)C(=O)Cn1cc2c(n1)CCCC2 10.5%
COc1c(C)cccc1C(=O)NC(=S)Nc1ccc2c(c1)Cc1ccccc1-2 8.2%
Cc1cccc(OCCOc2ccccc2C=C(C#N)C#N)c1 11%
CSc1ccccc1NC(=O)CN(C)CC(=O)Nc1ccccc1F -13.9%
Cc1cc(C(=O)CSCCCn2c(=O)[nH]c3ccccc32)c(C)n1C -21.9%
CCOc1cc(C(=O)Nc2ccc3c4c(cccc24)C(=O)N3CC)cc(OCC)c1OCC -4.4%
Cc1cc2c3c(c1)C1(C(=O)N3C(C)(C)CC2C)C(C#N)=C(N)Oc2cc(O)ccc21 (configuration not stated) 18.9%
C=CCNC(=S)Nc1cccc2ccccc12 14.3%
COc1cc(C2C3=C(CCCC3=O)Nc3ccc4ncccc4c32)ccc1O (configuration not stated) 27.4%
C=CCOc1ccc(C=Nc2ccc(OC)cc2)c(O)c1 49%
Nc1cc(N2CCCC2)c(Cl)cc1[N+](=O)[O-] 25.9%
COc1ccc(C(=O)/C=C/Nc2ccc([N+](=O)[O-])cc2)cc1 -10.3%
Cc1ccc(N2CSC3=C(C#N)C(c4cccs4)CC(=O)N3C2)cc1 (configuration not stated) -74.9%
CCC(C)C(=O)Nc1ncc2c(n1)CC(c1cccs1)CC2=O (configuration not stated) -1.8%
O=C1CN2NC(=S)N(c3ccccc3)C2=CN1c1ccc(Cl)cc1 -1.1%
O=[N+]([O-])c1ccccc1S(=O)(=O)N1CCN(Cc2ccc3c(c2)OCO3)CC1 -3.6%
CC(=O)c1cc(N2CCOCC2)ccc1[N+](=O)[O-] 2.8%
CN(C)c1ccc(NC(=O)Nc2cccc3ccccc23)cc1 25.8%
CC1=C(C)CC(C(=O)N2CCN(Cc3ccccc3)CC2)C(C(=O)O)C1 (configuration not stated) 9.2%
CCCC(=O)NC(c1ccco1)c1c(O)ccc2ccccc12 (configuration not stated) 33.6%
CCc1c(C(C)S(=O)(=O)c2ccc(C)cc2)[nH]c(=O)n1-c1ccc(OC(F)(F)F)cc1 (configuration not stated) -28.2%
Clc1ccccc1-c1ccc(/C=N/n2cnnc2)o1 6.7%
C=CCNC1=C(Cl)C(=O)c2ccccc2C1=O 38.6%
COC(=O)C1=C(C)NC(=O)NC1c1ccc([N+](=O)[O-])o1 (configuration not stated) 10.9%
CCOc1cc(NC(=S)NCC2CCCO2)c(OCC)cc1NC(=O)CC (configuration not stated) 6.9%
Cc1ccc(C(C(=O)NCc2ccco2)N(C(=O)Cc2cccs2)c2cccnc2)cc1 (configuration not stated) -5%
CC(C)c1ccc(CN(C)CC(O)c2ccccc2)cc1 (configuration not stated) -2.2%
O=C(Nc1ccc(F)cc1F)Nc1ccc(F)cc1F -3.6%
Cc1ccccc1Nc1nnc(SCC(=O)NC(=O)Nc2ccc3c(c2)OCCO3)s1 3.7%
O=c1/c(=C/c2ccc(CNS(=O)(=O)c3ccccc3)o2)sc2n1CCN=2 13.7%
COc1ccc(CN2CCN(C(=O)CC(C)C)CC2)cc1OC -3.1%
Cc1nc2ccc(NC(=S)N3CCN(c4ccccn4)CC3)cc2nc1C 18.3%
COc1ccc(Br)cc1CN1CCN(C(=O)c2ccc(OC)c(OC)c2)CC1 2.3%
Cc1cc(NCCCn2ccnc2)n2nc(-c3ccc(F)cc3)cc2n1 -14.3%
O=C(Nc1ncc(Cc2cccc(Cl)c2Cl)s1)c1ccc([N+](=O)[O-])cc1 -1%
CCOC(=O)c1ccc2c(c1)N(CC(=O)N1CCCCC1)C(=O)C(C)(C)O2 5.7%
CCOC(=O)c1ccccc1NC(=O)COC(=O)C1=COCCO1 3.8%
COc1ccccc1/C=N/NC(=O)c1ccccc1Cl 2.7%
O=C(Cn1nc(C(F)(F)F)c2c1CCC2)N1CCN(c2ccccc2)CC1 9.9%
COc1ccc(Cl)cc1-n1c(C)ccc1C -6.6%
Oc1c(Cl)cc(Cl)cc1/C=N/c1nccs1 -2.8%
CCN(CC)S(=O)(=O)c1cc(-c2nnc(-c3ccc(Br)cc3)o2)ccc1Cl 3.4%
N=C(N)Cc1ccccc1Sc1ccccc1 -7.9%

inhibition, active:
CCOC(=O)/C(C#N)=C1/C(=O)N(Cc2ccccc2)c2ccccc21 66.7%
COC(=O)c1c(-c2ccco2)csc1NC(=O)C1CC=CCC1C(=O)O (configuration not stated) 59%
CCOC(=O)c1c(OCC)[nH]c2c1cc(O)c1ccccc12 54.7%
C/C(CC(=O)Nc1cccc(Cl)c1Cl)=N\NC(=O)c1ccccc1Br 50.8%
Cc1ccc(C=Nc2ccc(N(C)C)cc2)o1 51.8%
c1cc2[nH]snc2c2nc(C3CC3)nc12 54.2%
Cc1nc2ccccc2nc(C)c1=NO 54.2%
COc1ccc(N2C(=O)CC(Sc3nc4c(cc3C#N)CCC4)C2=O)cc1 (configuration not stated) 57.1%
Cc1noc(C(=O)Nc2ccccc2C(F)(F)F)c1Cl 59.4%
CN1COc2ccc3ccccc3c2C1 67.8%
COCCn1c(N)c(C(=O)NCc2cccs2)c2nc3ccccc3nc21 62.5%
Nc1cc(N)c(OCC(F)(F)F)cc1OCC(F)(F)F 55.8%
Nc1ccc2nn(-c3cccc4ccccc34)nc2c1 62.8%
O=C1Nc2ccc(NS(=O)(=O)c3cccs3)c3cccc1c23 65.7%
COc1ccc(C=Nc2ccc3[nH]ncc3c2)c(O)c1 59.8%
Oc1ccc(NCc2cccc(OCc3ccccc3)c2)cc1 58.9%
COc1cccc(CNc2ccc(N3CCC(C)CC3)cc2)c1OC 63.1%
